# Assay outcomes deposited in PubChem BioAssay by National Center for Advancing Translational Sciences (NCATS).
# HT1080NT lethal = kills 2HG-producing HT-1080-NT fibrosarcoma cells; HT-1080-NT fibrosarcoma viability, CellTiter-Glo ATP luminescence, 48 h; Potency, µM (titrated, usually from 46.1 µM), for inactives: top-dose activity, negative = less viability, usual class: cytotoxic; 360,000 compounds, 1.6% hits; AID 686970;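 note: NT is the 2HG producing partner of a matched IDH1 knockdown line; potency is the fitted concentration of half-maximal effect; 0% = DMSO-treated cells and -100% = media-only wells without cells; nearly all actives have a fitted effect of over 55% in size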
#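 Toxicity toward the 2HG-producing NT line was scored as %Activity, normalised to DMSO and no-cell wells, from CellTiter-Glo luminescence after 48 hours' treatment.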
# HT1080 IDH1KD tx = kills HT-1080 cells with IDH1 knockdown; HT-1080 IDH1 knockdown viability, ATP luminescence, 48 h; Potency, µM (highest dose often 46.1 µM), without a hit: top-dose activity, negative = toxicity, usual class: cytotoxic; 360,000 compounds, 2% hits; AID 686971;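 note: potency is the fitted concentration of half-maximal effect; 0% = DMSO wells and -100% = cell-free medium wells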
#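 HT-1080-IDH1KD cells (IDH1 knocked down), 750/well in RPMI with 5% FBS, treated with compound 48 h at 37 degrees C. Viability by CellTiter-Glo luminescence, normalised to DMSO and no-cell wells; concentration-response curves classed.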
# DT40 TDP1 no CPT = qHTS for Inhibitors of human tyrosyl-DNA phosphodiesterase 1 (TDP1): qHTS in cells in absence of CPT; DT40 Tdp1-/- hTDP1 cells, no CPT, ATP luminescence, 48 h; Potency, µM (titrated, usually from 46.2 µM), without a hit: at the highest dose activity change, negative = growth inhibition, hits mostly inhibitors; 420,000 compounds, 15% hits; note: potency is the fitted concentration of half-maximal effect; nearly all actives have a fitted effect of over 55% in size
#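 Camptothecin absent (DMSO only). Human TDP1-complemented DT40 knockout cells, 400 cells/well, 37 °C for minimum 48 hr; ATP measured via CellTiter-Glo, 30 min dark incubation, luminescence.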
# DT40 TDP1 CPT = growth inhibition of DT40 Tdp1-/-;hTDP1 cells with camptothecin (screen for TDP1 inhibitors); AID 686979; 420,000 compounds, 12% hits; chicken DT40 Tdp1-/-;hTDP1 cells + 20 nM CPT, ATP luminescence, 48 h; Potency, µM (titrated, usually from 46.2 µM), for inactives: top-dose activity change, negative = growth inhibition, hits mostly inhibitors; note: potency is the fitted concentration of half-maximal effect; nearly all actives have a fitted effect of over 55% in size
#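 Cell growth measured by CellTiter-Glo luminescence after a minimum 48 h, 37 C compound exposure with 20 nM CPT in Tdp1-knockout DT40 cells stably expressing hTDP1, seeded 400/well; qHTS titration format.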
# IL1B secr inh = blocks inflammasome-driven IL-1 beta release | AID 743279 | 360,000 compounds, 4.7% hits | activity change, % at 57.5 µM | THP-1 LPS/ATP IL-1B secretion, AlphaLISA, 16 h; active compounds read low; in the data active = activity change below about -50%; inconclusive = mostly about -30% to -49%
#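 THP-1 cells pretreated 1 hr with compounds (up to 57.5 uM final), then stimulated with LPS (250 ng/mL final) plus ATP (1.25 mM final); secreted IL-1B measured by AlphaLISA after 16 hr, decreased signal indicating inhibition.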
# 12-LOX inh = inhibitors of human 12S-lipoxygenase ALOX12. P18054. purified 12hLO, xylenol orange hydroperoxide absorbance. Potency, µM (doses to about 108 µM), without a hit: at the highest dose activity change, negative = inhibition, actives largely listed as inhibitors. 580,000 compounds, 1.1% hits; note: potency is the fitted concentration of half-maximal effect
# Target sequence (P18054 whole entry, looked up): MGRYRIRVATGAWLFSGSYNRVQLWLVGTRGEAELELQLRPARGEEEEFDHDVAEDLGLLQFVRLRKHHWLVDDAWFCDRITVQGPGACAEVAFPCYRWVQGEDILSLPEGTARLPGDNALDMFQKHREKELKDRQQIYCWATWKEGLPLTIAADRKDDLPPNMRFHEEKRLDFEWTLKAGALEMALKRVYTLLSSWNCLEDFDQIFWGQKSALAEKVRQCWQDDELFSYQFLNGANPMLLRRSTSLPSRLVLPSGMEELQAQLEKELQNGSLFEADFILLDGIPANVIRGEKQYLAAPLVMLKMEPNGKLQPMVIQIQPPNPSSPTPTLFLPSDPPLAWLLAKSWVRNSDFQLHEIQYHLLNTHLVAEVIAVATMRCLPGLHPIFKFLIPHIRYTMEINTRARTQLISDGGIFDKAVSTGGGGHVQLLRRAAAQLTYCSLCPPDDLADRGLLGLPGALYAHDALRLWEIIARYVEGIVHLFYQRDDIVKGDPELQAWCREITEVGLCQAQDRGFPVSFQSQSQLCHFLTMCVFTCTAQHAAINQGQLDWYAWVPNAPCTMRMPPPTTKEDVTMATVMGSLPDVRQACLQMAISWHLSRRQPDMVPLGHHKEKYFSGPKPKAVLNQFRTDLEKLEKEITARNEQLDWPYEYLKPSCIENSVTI
#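 Purified human 12hLO (150 nM final) in 25 mM Hepes, 0.01% Triton X-100, pH 7.0 was preincubated 15 min at room temperature with compound. Then 40 uM arachidonic acid was added, 30 min. Hydroperoxide was read by Fe-XO absorbance ratio 573/405 nm.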
# The depositor's hits bear a star; ? = inconclusive; · = no result shown; [ ] = dose if it differs, or a comment. The entries come from a sample that favours hits as a whole. Unless noted, calls come from the whole dose curve; as a rule, active = well fitted curve in the direction sought with a large enough effect; inconclusive = small, poorly fitted or top-dose-only effect, or another doubt; inactive = no such curve, though single readings can be large; an effect the other way counts as inactive or inconclusive. Unless noted, % is set by controls: 0 for no effect and ±100 for the full control effect.
SMILES,HT1080NT lethal,HT1080 IDH1KD tx,DT40 TDP1 no CPT,DT40 TDP1 CPT,IL1B secr inh,12-LOX inh
CC(C)(C)OC(=O)N1CCC(c2c(C(=O)NCc3ccccc3)cnn2-c2cccc(F)c2)CC1,·,·,18µM*,?,·,-24%
O=C(Nc1ccc(-c2nc3ccccc3o2)cc1)c1ccc(Br)cc1,·,·,·,·,·,-26%
O=C(c1cccs1)C1CCCN(C(=O)c2ccc3nccn3c2)C1 (configuration not stated),·,·,·,·,·,16%
Oc1c(/C=C/C=C/C=Nc2ccccc2)sc(=S)n1Cc1ccccc1,9%,10%,21µM*,?,0,13µM*
COc1ccc(-c2nc3c(C)cccc3cc2CN(C)Cc2ncc[nH]2)cc1OC,·,·,·,·,·,77%
CCCC(=O)Nc1ccc2nc(SCC(=O)N3CCOCC3)sc2c1,·,·,?,?,·,-22%
O=C(O)c1ccc(NC(=O)c2cn(-c3ccccc3)nc2-c2cccc(Cl)c2)cc1,?,?,3.7µM*,?,21,?
CC(C)CCC(=O)N[C@@H]1CN(Cc2ccncc2)C[C@H]1CN(C)C,·,·,·,·,·,69%
Cc1nc2ncnn2c(N(C)C)c1Cc1ccccc1,·,·,·,·,·,12%
CNc1c(NC(=O)c2cccc(OC)c2)c(=O)oc2ccccc12,·,·,·,·,·,2%
COc1cc(C(=O)C(=O)N2CCN(c3ccccc3)CC2)cc(OC)c1OC,?,7.3µM*,3.7µM*,3.7µM*,40,?
CC(C)C(C#CC1CC1)N(Cc1ccc2c(c1)OCO2)C(N)=NC(=O)/C=C/c1ccccc1 (configuration not stated),·,·,·,·,·,39%
O=C(CCn1nc(-c2ccccc2)c2ccccc2c1=O)N1CCCC1,·,·,·,·,·,-4%
NCCCNc1nc(N)c([N+](=O)[O-])c(NC2CCCCC2)n1,-27%,?,3.7µM*,4.1µM*,-16,-19%
CC(=O)NCCC(=O)N1Cc2ccccc2CC2(CCN(CC3CCOCC3)CC2)C1,·,·,·,·,·,12%[6.33 µM]
COc1ccc2nc(N3CCCC(C(=O)NCCCN4C(C)CCCC4C)C3)sc2c1 (configuration not stated),-6%,-18%,-23%,10%,-70*,?
O=C(COc1ccc(Cl)cc1Cl)NC(=S)N1CCCc2ccccc21,?,?,21µM*,?,-12,?
COc1cccc(C2CC(=O)N3CN(C4CCCCC4)CSC3=C2C#N)c1 (configuration not stated),·,·,?,?,·,13µM*
CC(C)Cn1c2nc3ccccc3nc2c2c(=O)n(CCN3CCOCC3)cnc21,-1%,-6%,?,?,-56*,-4%
O=[N+]([O-])c1ccccc1/C=N\Nc1nccs1,7%,1%,29%,15%,-2,7%
CCCCCCCCOC(C)=O,·,·,·,·,·,5%[176 µM]
C[C@H](O)c1c(-c2ccc(F)cc2)noc1C(=O)N1CCCC1,·,·,·,·,·,-6%[176 µM]
